An excerpt weighted towards active compounds, which were near 0.95% of everything screened.
RN4220 kill – S. aureus RN4220 growth inhibition. OD600, 16 h. inhibition, % (test concentration not listed). 330,000 compounds, 0.33% hits. AID 1259311; in the data active means inhibition above about 85%;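 further: plate controls were untreated cells for no effect and reference antibiotic for full effect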
PrPC TRFRET – inhibitors of human cell surface prion protein PrPC; TR-FRET read-out; 370,000 compounds, 0.43% hits; inhibition, % at 13.8 µM; P04156; in the data active means inhibition above about 24%; further: 0% = median of the test wells and 100% = reference compound wells
Sa ugtP lethal – kills S. aureus RN4220 lacking UgtP; S. aureus RN4220 ugtP deletion, OD600 growth, 16 h; growth inhibition, % (no concentration beside the values); 330,000 compounds, 0.54% hits; AID 1259309; in the data active means growth inhibition above about 68%;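 further: plate controls were untreated wells for no effect and antibiotic for full effect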
BJeLR viability – BJeLR cell viability loss; 300,000 compounds, 0.17% hits; BJeLR (HRASV12) viability, CellTiter-Glo ATP luminescence, 48 h; inhibition, % (no concentration beside the values); AID 1554; in the data active means inhibition above about 50%
* hit, by the source's call; x = no result given; ! = not confirmed by another sample.

SMILES	RN4220 kill	PrPC TRFRET	Sa ugtP lethal	BJeLR viability
CC[n+]1c(/C=C/c2ccc(N(C)C)cc2)ccc2ccccc21	98*	-41	96*	35
CN1c2ccsc2C(=NNc2ccc(F)cc2)CS1(=O)=O	83	x	100*	x
O=C(NNC1=C(C(=O)C(F)(F)F)CCC1)c1ccccc1O	100*	-4	101*	0
COc1ccc(C=NNC(=O)Nc2ccc3nsnc3c2)c(OC)c1	2	x	4	x
Cc1occc1C(=O)N/N=C/c1ccc2c(c1)OCO2	x	5	x	64*
COc1cc(/C=C(\C#N)C(=O)NC2CCCCC2C)ccc1OS(=O)(=O)c1ccc(C)cc1 (configuration not stated)	5	-2	-1	84*
COc1ccc(NC(=O)C2CC(=O)N/C(=N/N=Cc3ccccc3)S2)cc1 (configuration not stated)	7	x	-2	x
O=C(CCC1CCCC1)Nc1ccc(C(=O)NCc2cccnc2)cc1	1	-2	7	89*
CN(N=Cc1cc(Cl)cc(Cl)c1O)C(=S)NC(C)(C)C	100*	x	100*	x
Cc1cc2c(C)nc(NN=Cc3ccccc3)nc2o1	2	x	2	x
COc1ccc(C2C(C#N)=C(N)OC(C(C)(C)C)=C2C#N)cc1OC (configuration not stated)	-11	0	-8	-8
O=[N+]([O-])c1ccc(O)c(C=Nc2ccc3nc(-c4ccccc4)[nH]c3c2)c1	88*	-4	66	5
CCOC(=O)N1CCN(C(=O)C(=O)c2cn(CC(=O)N3CCCCCC3)c3ccccc23)CC1	5	9	12	2
O=C(Oc1cccc(C=NNC(=O)c2ccccn2)c1)c1ccc([N+](=O)[O-])cc1	1	x	-2	x
Cc1nnc(SCC2=C(C(=O)O)N3C(=O)C(NC(=O)Cn4nc(C(F)F)cc4C)C3SC2)s1 (configuration not stated)	100*	5	101*	5
CCOC(=O)c1c(C)oc2c1c(C(c1ccccc1)N1CCOCC1)c(O)c1ccccc12 (configuration not stated)	14	7	89*	-6
O=C(O)CCc1ccc(-c2ccc(Br)cc2)n1-c1cccc(O)c1	35	2	85*	5
CCSc1ncnc2sc3c(c12)CCC3	7	1	11	7
CCCCCCCCCn1ccc(=N)cc1	-1	25*	100*	46
COc1ccc2c(C)nc(Nc3nc(-c4ccccc4)cc(=O)[nH]3)nc2c1	28	-2	5	58*
CC(C)CC(=O)/C=C/n1c(=S)oc2ccccc21	0	4	11	4
C=C1c2cccc(O)c2C(O)=C2C(=O)[C@]3(O)C(O)=C(C(N)=O)C(=O)[C@@H](N(C)C)[C@@H]3[C@@H](O)[C@H]12	100*	13	99*	-3
O=C(NN=Cc1cc(Br)c(O)c(Br)c1)c1cccc(C(F)(F)F)c1	-1	x	1	x
c1ccc(CNc2nc(NCc3ccccc3)c3ccccc3n2)cc1	92*	x	101*	7
CCN1/C(=C/c2ccc3cc(C)cc(C)c3[n+]2CC)Sc2cc(C)ccc21	100*	-6	100*	x
SMILES	RN4220 kill	PrPC TRFRET	Sa ugtP lethal	BJeLR viability
CC(C=Cc1ccc2c(c1)OCO2)=NNC(=O)c1cccnc1	2	x	-5	x
Cc1nc2ccccc2c(=O)n1N=Cc1cccs1	3	x	3	x
Cc1ccccc1C=Nn1c(COc2ccccc2)n[nH]c1=S	5	x	3	x
COc1ccc(-c2c(-c3cc(OC)cc(OC)c3)sc3ccc(OC)cc23)cc1	-9	0	92*	x
COc1cccc2sc(Nc3nc(-c4ccccn4)cs3)nc12	99*	x	99*	37
CC1=C(C(=O)OCc2ccc([N+](=O)[O-])cc2)N2C(=O)C(NC(=O)Cc3ccccc3)C2SC1 (configuration not stated)	2	5	0	1
Cc1nnc(SCC2=C(C(=O)O)N3C(=O)C(NC(=O)COc4ccccc4)C3SC2)s1 (configuration not stated)	100*	-1	101*	x
Cc1oc2c(c1C(=O)NCc1cccnc1)C(=O)c1ccccc1C2=O	91*	x	88	76*
COc1ccc(Cn2ccc(=O)c(Cc3c(Cl)cccc3Cl)c2C)cc1	98*	5	98*	-4
CC(C)c1nc(SCC(=O)NC2CCCC2)c2ccccc2n1	1	16	3	-11
Cc1ccc(C(=O)CC(=O)c2ccccc2C)c(O)c1	83	-8	87*	1
FC(F)(F)c1cccc(NC(=S)NNC(=S)Nc2cccc(C(F)(F)F)c2)c1	x	x	x	6
COc1cccc(-c2nnc(NC(=O)c3cccc(F)c3)o2)c1	98*	1	98*	9
O=C(NN=Cc1ccc(OCc2ccccc2)cc1)c1cccs1	8	x	0	x
CCOC(=O)Cc1csc(NC(=O)c2c(O)c3ccccc3n(CCC(C)C)c2=O)n1	96*	-4	100*	7
N#Cc1ccccc1C=NNc1nc(-c2ccccc2)c2cc(Cl)ccc2n1	13	x	1	x
COC(=O)C=CC(=O)Nc1cccnc1	6	x	1	x
O=C(NC(NC(=S)Nc1cccc(Cl)c1)C(Cl)(Cl)Cl)OCc1ccccc1 (configuration not stated)	90*	13	96*	3
Cc1ccc2nc(N3C(=O)C(O)=C(C(=O)c4ccc(C)o4)C3c3ccc(O)cc3)sc2c1 (configuration not stated)	44	-1	87*	x
Cc1cc(C)n2c(=O)c3ccc(Cl)cc3nc2c1C#N	0	-1	14	2
Cn1c(O)c(C=NNC(=O)c2cc3ccccc3cc2O)c2ccccc21	31	x	93*	x
CNCC(CC1CCCCC1)NCC(CC(C)C)NCCc1cccc(C(F)(F)F)c1 (configuration not stated)	89*	x	86	x
Cc1c(CCOC(=O)C2C3CC4CC(C3)CC2C4)sc[n+]1CC(=O)c1ccc(Br)cc1 (configuration not stated)	92*!	-3	-14	7
O=C1c2ccccc2C(=O)c2cc(S(=O)(=O)Nc3ccccc3)ccc21	96*	0	89*	-18
CCSc1nc(-c2cccs2)nc2ccccc12	-1	6	12	17
SMILES	RN4220 kill	PrPC TRFRET	Sa ugtP lethal	BJeLR viability
C=C1C(=O)O[C@@H]2[C@H]3O[C@]3(C)CC/C=C(\C)CC[C@@H]12	x	5	x	x
Cc1ccc(O)c(C(=O)CC(=O)c2ccccc2Cl)c1	100*	1	99*	-6
CCOc1ccc(-n2c(C)cc(C(=O)NS(=O)(=O)c3ccc(C)cc3)c2C)cc1	2	-1	92*	-1
O=C(O)c1cn(C2CC2)c2cc(N3CCN(S(=O)(=O)c4ccc5c(c4)OCCO5)CC3)c(F)cc2c1=O	99*	11	100*	-3
Fc1ccc(-c2n[nH]c(=S)n2N=Cc2ccc(-c3ccccc3)cc2)cc1	x	-9	x	x
NC(=NOC(=O)COc1ccc(Br)cc1)c1cccc([N+](=O)[O-])c1	6	x	5	x

Screens: PubChem, several laboratories
